{"source": "PubChem BioAssay AID686979", "about": "(National Center for Advancing Translational Sciences (NCATS), 2013)", "note": "Hit rate of the full screen: of about 420,000 compounds, about 50,000 (12%) were called active. About 26% were inconclusive and are not listed. The call rests on the fitted dose curve; in most records, active means well fitted inhibition curve with a large enough effect; inconclusive means small, poorly fitted or top-dose-only effect; inactive means flat fitted curve, though single readings scatter. The entries come from a sample that favours actives as a whole. On the % scale 0 is the no-effect control and ±100 the full control effect; potency means the concentration at half of the fitted maximal effect.", "data": [{"assay": "qHTS for Inhibitors of human tyrosyl-DNA phosphodiesterase 1 (TDP1): qHTS in cells in presence of CPT; further: nearly all actives have a fitted effect of over 55% in size", "conditions": "chicken DT40 Tdp1-/-;hTDP1 cells + 20 nM CPT, ATP luminescence, 48 h; series mostly up to 46.2 µM; activity change, negative = growth inhibition: at the top concentration", "how_it_was_run": "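Chicken DT40 Tdp1-/- cells complemented with human TDP1, 400 cells/well, exposed to compounds plus 20 nM camptothecin for at least 48 h at 37 C; viability read as ATP content by CellTiter-Glo luminescence.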", "values": [{"smiles": "CC(C)(C)c1ccc(C(=O)NCc2ccco2)cc1", "activity change, negative = growth inhibition": "-21.9% (inactive)"}, {"smiles": "CC(C)C(=O)Nc1oc(-c2ccccc2)cc1C#N", "activity change, negative = growth inhibition": "11.7% (inactive)"}, {"smiles": "Cc1ccc(OCCNC(=O)CCNS(=O)(=O)c2ccc(Br)cc2)cc1", "activity change, negative = growth inhibition": "-29.3% (inactive)"}, {"smiles": "NC(=S)N/N=C/c1ccc([N+](=O)[O-])cc1", "activity change, negative = growth inhibition": "-18.6% (inactive)"}, {"smiles": "CC1=C(c2ccc(F)cc2)S(=O)(=O)N=C1N1CCC(C(=O)NCCc2ccccc2C)CC1", "activity change, negative = growth inhibition": "-2.27% (inactive)"}, {"smiles": "CC(C(=O)N1CCN(c2ccccc2F)CC1)c1ccc([N+](=O)[O-])cc1", "note": "(configuration not stated)", "activity change, negative = growth inhibition": "-25.5% (inactive)"}, {"smiles": "Cc1ccc2c(c1)NC(=O)[C@@]1(C)[C@@H](c3ccccc3)[C@H]3COc4ccc(Cl)cc4[C@@H]3N1C2=O", "Potency": "25.9 µM (active)"}, {"smiles": "COCC1CCN(C(=O)C2CCC(=O)N(CC3CCCCC3)C2)CC1", "note": "(configuration not stated)", "activity change, negative = growth inhibition": "5.32% (inactive)"}, {"smiles": "C/C(CC(=O)NCc1ccc(Cl)cc1)=N\\NC(=O)COc1ccc(C)cc1Br", "Potency": "16.4 µM (active)"}, {"smiles": "COc1cc2nc(N3CCCN(C)CC3)nc(NC3CC3)c2cc1OC", "Potency": "7.94 µM (active)"}, {"smiles": "CCN(CC(=O)Nc1ccc2c(c1)OCCO2)Cc1cc(=O)oc2cc(C)c(C)cc12", "activity change, negative = growth inhibition": "-11.4% (inactive)"}, {"smiles": "CC1(C(=O)NCc2ccc(F)c(F)c2)Cc2c(-c3ccc4c(c3)OCO4)ccnc2O1", "note": "(configuration not stated)", "Potency": "4.11 µM (active)"}, {"smiles": "CSc1nc2c(c(=O)[nH]1)C(c1cccc(Cl)c1Cl)CC(=O)N2", "note": "(configuration not stated)", "activity change, negative = growth inhibition": "5.31% (inactive)"}, {"smiles": "O=C(OCC(=O)N1CCCCC1)c1ccc(OC(F)(F)F)cc1", "activity change, negative = growth inhibition": "-5.48% (inactive)"}, {"smiles": "COc1cccc(CNC(=O)C2CCCN(S(=O)(=O)N3CC(C)CC(C)C3)C2)c1", "note": "(configuration not stated)", "activity change, negative = growth inhibition": "-22.7% (inactive)"}, {"smiles": "CCOC(=O)c1ccc(NC(=O)Cn2cnc3cc(C)c(C)cc32)cc1", "Potency": "1.16 µM (active)"}, {"smiles": "CNC(=O)C1CC(=O)N(c2ccc(OCC(=O)Nc3ccccc3C)cc2)C1", "note": "(configuration not stated)", "activity change, negative = growth inhibition": "6.86% (inactive)"}, {"smiles": "Cc1ccc(CCN2CC(C(=O)NCCc3ccccc3)CC2=O)cc1", "note": "(configuration not stated)", "activity change, negative = growth inhibition": "-10.1% (inactive)"}, {"smiles": "CC(C)(C)OC(=O)NCCCCCC(=O)N/N=C/c1coc2ccccc2c1=O", "activity change, negative = growth inhibition": "-26.3% (inactive)"}, {"smiles": "C/C=C(\\C)C(=O)OC1C(OC(=O)C2(C)OC2C)c2cc3ccc(=O)oc3cc2OC1(C)C", "note": "(configuration not stated)", "activity change, negative = growth inhibition": "14.7% [at 9.04 µM] (inactive)"}, {"smiles": "Cn1ccsc1=NC(=O)c1cc(S(=O)(=O)N2CCOCC2)ccc1Cl", "activity change, negative = growth inhibition": "0.0181% (inactive)"}, {"smiles": "O=[N+]([O-])c1ccc(C=NN=Cc2ccc([N+](=O)[O-])cc2)cc1", "activity change, negative = growth inhibition": "-3.28% (inactive)"}, {"smiles": "COc1ccc(CNC(=O)CN(Cc2ccccc2Cl)C(=O)c2csnn2)cc1", "activity change, negative = growth inhibition": "12.5% (inactive)"}, {"smiles": "COC(=O)c1ccc(COC(=O)CNC(=O)c2cccc(OC)c2)o1", "activity change, negative = growth inhibition": "1.46% (inactive)"}, {"smiles": "CCc1cc2c(cc3c(=O)n(CC(=O)N4CCN(c5cc(Cl)ccc5C)CC4)nc(CC)n32)s1", "activity change, negative = growth inhibition": "5.07% (inactive)"}, {"smiles": "CCOc1ccccc1/C=N/NC(=O)CNC(=O)COc1ccccc1", "activity change, negative = growth inhibition": "17.2% (inactive)"}, {"smiles": "Cc1ccc(-c2ccc(/C=N/NC(=O)CN3CCOCC3)o2)cc1[N+](=O)[O-]", "Potency": "23.1 µM (active)"}, {"smiles": "Cc1ccc(-n2c(Cc3cccs3)nnc2SCC(=O)OC(C)C)cc1", "activity change, negative = growth inhibition": "1.44% (inactive)"}, {"smiles": "CC(=O)Nc1ccc(NC(=O)[C@@H](NC(=O)c2cccc(C)c2)C(C)C)cc1", "activity change, negative = growth inhibition": "6.73% (inactive)"}, {"smiles": "COc1ccccc1CNC(=O)COC(=O)CNS(=O)(=O)c1ccc(NC(C)=O)cc1", "activity change, negative = growth inhibition": "8.96% (inactive)"}, {"smiles": "Cc1ccccc1NC(=O)CCNS(=O)(=O)c1ccc2[nH]c(=O)oc2c1", "activity change, negative = growth inhibition": "12% (inactive)"}, {"smiles": "CCOC(=O)N1CCN(S(=O)(=O)c2ccc3c(c2)C(C)C(=O)N3)CC1", "note": "(configuration not stated)", "activity change, negative = growth inhibition": "4.3% (inactive)"}, {"smiles": "COc1ccc(CCNS(=O)(=O)c2cccc3cccnc23)cc1OC", "activity change, negative = growth inhibition": "-2.46% (inactive)"}, {"smiles": "CCc1cnc2c(c1SCC(=O)N1CCC(C)CC1)c(=O)n(C)c(=O)n2C", "Potency": "20.6 µM (active)"}, {"smiles": "O=C(OCC(=O)N1CCCC1=O)c1cc(S(=O)(=O)N2CCOCC2)ccc1Cl", "activity change, negative = growth inhibition": "3.27% (inactive)"}, {"smiles": "C[C@H](NC(=O)c1nc[nH]c1C(=O)NCC(=O)OC(C)(C)C)c1ccccc1", "activity change, negative = growth inhibition": "19.7% (inactive)"}, {"smiles": "CC1(C(=O)O)CCN1C(=O)/C=C/c1ccccc1", "note": "(configuration not stated)", "activity change, negative = growth inhibition": "-1.88% (inactive)"}, {"smiles": "CC1(C(=O)NS(=O)(=O)c2cccc(F)c2)CCN1C(=O)c1cccc2ccccc12", "note": "(configuration not stated)", "activity change, negative = growth inhibition": "0.466% (inactive)"}, {"smiles": "CC1C(=O)C(C)C(c2ccc(O)cc2)NC1c1ccc(O)cc1", "note": "(configuration not stated)", "activity change, negative = growth inhibition": "-17.5% (inactive)"}, {"smiles": "CCCCn1c(N)c(N(CCC(C)C)C(=O)CC2OC(=O)c3ccccc32)c(=O)[nH]c1=O", "note": "(configuration not stated)", "activity change, negative = growth inhibition": "-12.2% (inactive)"}, {"smiles": "COCc1cccc(-c2csc(C(O)c3ccc(F)cc3)n2)c1", "note": "(configuration not stated)", "Potency": "16.4 µM (active)"}, {"smiles": "Cc1cc(C(=O)N/N=C\\C(Br)=C\\c2ccccc2)c(C)o1", "Potency": "8.2 µM (active)"}, {"smiles": "Cc1ccc(Cn2c(=O)n(-c3ccc(C)cc3)c(=O)c3c2c2cc(C)ccc2n3C)cc1", "activity change, negative = growth inhibition": "7.58% (inactive)"}, {"smiles": "COc1ccc(OCCCn2c(C3CC(=O)N(c4ccc(F)cc4)C3)nc3ccccc32)cc1", "note": "(configuration not stated)", "Potency": "18.4 µM (active)"}, {"smiles": "COc1ccc(-n2c(=O)[nH]c3cc(C(=O)NCCc4ccc(OC)c(OC)c4)ccc3c2=O)c(OC)c1", "activity change, negative = growth inhibition": "-11.1% (inactive)"}, {"smiles": "CC(=O)Nc1cccc(-c2ccnc3c2CC(C)(C(=O)NCc2ccccc2)O3)c1", "note": "(configuration not stated)", "Potency": "0.82 µM (active)"}, {"smiles": "Cc1cc(C(=O)N/N=C/c2ccccn2)c2ccccc2n1", "activity change, negative = growth inhibition": "1.01% (inactive)"}, {"smiles": "CCOC(=O)c1ccc(NC(=O)c2c(NCc3cccs3)sc3c2CCCC3)cc1", "Potency": "16.4 µM (active)"}, {"smiles": "CCOc1ccc(NC(=O)CN(C)C(=O)c2cccc(S(=O)(=O)N3CCCC3)c2)cc1OCC", "activity change, negative = growth inhibition": "6.25% (inactive)"}, {"smiles": "NC(=O)CSc1oc(-c2cccs2)nc1S(=O)(=O)c1ccccc1", "activity change, negative = growth inhibition": "6.63% (inactive)"}, {"smiles": "Clc1ccc(Nc2ccc3ccccc3n2)cc1", "activity change, negative = growth inhibition": "-21.1% (inactive)"}, {"smiles": "CCN(CC)C(=O)c1sc(NC(=O)c2ccco2)c(C#N)c1C", "activity change, negative = growth inhibition": "-16.7% (inactive)"}, {"smiles": "Brc1c(CSc2nncc3ccccc23)nc2ccccn12", "activity change, negative = growth inhibition": "-7.75% (inactive)"}, {"smiles": "COc1ccc(CN2C(=O)C(CC(=O)NCc3cccc4ccccc34)CC(C(=O)N3CCOCC3)=C2C)cc1", "note": "(configuration not stated)", "activity change, negative = growth inhibition": "-12.7% (inactive)"}, {"smiles": "COC(=O)CN1C(=O)[C@H]2[C@@H](/C=C/c3ccccc3)N3C(=O)CN(Cc4ccccc4)C(=O)[C@@]3(Cc3ccccc3)[C@H]2C1=O", "activity change, negative = growth inhibition": "-9.59% (inactive)"}, {"smiles": "O=C(Nc1ccc(S(=O)(=O)N2CCCCC2)cc1)c1cnccn1", "activity change, negative = growth inhibition": "-20% (inactive)"}, {"smiles": "CC(Sc1nc(-c2ccccc2)cc(C(F)(F)F)n1)C(=O)Nc1ccc2c(c1)OCO2", "note": "(configuration not stated)", "activity change, negative = growth inhibition": "-27.9% (inactive)"}, {"smiles": "COc1ccc(NC(=O)C2(C)Cc3c(-c4cccc(NC(C)=O)c4)ccnc3O2)cc1", "note": "(configuration not stated)", "Potency": "1.64 µM (active)"}, {"smiles": "Cc1ccc(Cn2c(C)nc3c(c2=O)c2nc4ccccc4nc2n3Cc2ccco2)cc1", "Potency": "25.9 µM (active)"}, {"smiles": "COc1cc(/C=N/NC(=O)CNC(=O)c2ccncc2)ccc1OC(C)=O", "activity change, negative = growth inhibition": "11% (inactive)"}, {"smiles": "CCOC(=O)c1ccccc1NC(=O)CSc1nc2c(sc(=S)n2CC)c(=O)[nH]1", "activity change, negative = growth inhibition": "-25.9% (inactive)"}, {"smiles": "C#CCNc1ccc(C(=O)OCC)cc1", "activity change, negative = growth inhibition": "1.67% (inactive)"}]}]}
